Compound activity (PubChem BioAssay)
TDP1 inh – TDP1 (human) enzyme inhibition. 0.28% of 350,000 active. recombinant TDP1, AlphaScreen DNA substrate cleavage. Q9NUW8. Potency, µM (top dose mostly 130 µM), without a hit: at the top dose activity change, negative = inhibition, most hits filed as inhibitors; also: potency is read from the fitted curve at half-maximal effect; % is scaled to controls: 0 for no effect and ±100 for the full control effect; nearly all actives have a fitted effect of over 40% in size
Target sequence (Q9NUW8 whole entry, looked up): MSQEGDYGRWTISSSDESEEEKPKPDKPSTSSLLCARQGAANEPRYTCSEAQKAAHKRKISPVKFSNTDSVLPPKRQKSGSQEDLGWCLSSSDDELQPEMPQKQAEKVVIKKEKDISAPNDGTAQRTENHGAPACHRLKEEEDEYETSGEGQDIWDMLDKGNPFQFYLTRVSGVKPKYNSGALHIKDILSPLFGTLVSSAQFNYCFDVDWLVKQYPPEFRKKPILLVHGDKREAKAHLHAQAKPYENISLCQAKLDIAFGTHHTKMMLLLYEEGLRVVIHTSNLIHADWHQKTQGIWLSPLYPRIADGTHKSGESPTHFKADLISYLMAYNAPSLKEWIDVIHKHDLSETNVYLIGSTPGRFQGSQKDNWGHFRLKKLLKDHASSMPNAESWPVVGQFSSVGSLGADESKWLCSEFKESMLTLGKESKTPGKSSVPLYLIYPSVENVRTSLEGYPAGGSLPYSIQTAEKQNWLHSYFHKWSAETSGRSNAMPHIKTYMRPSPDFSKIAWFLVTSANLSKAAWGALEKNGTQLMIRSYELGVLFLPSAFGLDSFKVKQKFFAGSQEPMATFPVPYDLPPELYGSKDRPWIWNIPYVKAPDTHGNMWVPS
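Recombinant E. coli-expressed Tdp1 (1 nM) preincubated with compound 15 min at RT, then 5'-biotin/3'-phosphotyrosine-FITC DNA substrate (15 nM) added for 5 min. AlphaScreen beads (10 ug/ml) added, 10 min RT; tyrosine-FITC cleavage read as signal loss.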
TDP1 cell CPT – growth inhibition of DT40 Tdp1-/-;hTDP1 cells with camptothecin (screen for TDP1 inhibitors). 12% of 420,000 active. chicken DT40 Tdp1-/-;hTDP1 cells + 20 nM CPT, ATP luminescence, 48 h. Potency, µM (series often up to 46.2 µM), for the others: at the highest dose activity change, negative = growth inhibition, actives largely listed as inhibitors; also: potency is read from the fitted curve at half-maximal effect; % is scaled to controls: 0 for no effect and ±100 for the full control effect; nearly all actives have a fitted effect of over 55% in size
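Chicken DT40 Tdp1-/- cells complemented with human TDP1, 400 cells/well, exposed to compounds plus 20 nM camptothecin for at least 48 h at 37 C; viability read as ATP content by CellTiter-Glo luminescence.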
IL-1B inflam inh – inhibitors of inflammasome signaling (IL-1 beta secretion); activity change, % at 57.5 µM; THP-1 LPS/ATP IL-1B secretion, AlphaLISA, 16 h; stronger effect = lower value; 4.7% of 360,000 active; in the data active = activity change below about -50%; inconclusive = mostly about -30% to -49%; also: % is scaled to controls: 0 for no effect and ±100 for the full control effect
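Secreted IL-1B measured by AlphaLISA bead assay after 16 h compound exposure of THP-1 cells; compounds (final up to 57.5 uM) added 1 h before LPS (250 ng/mL) and ATP (1.25 mM) stimulation; lower signal means less secretion.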
HepG2 tox – counter-screen for TGF-b inhibitors: cytotoxicity in HepG2 cells; HepG2 CAGA-GFP viability, ATP luminescence, 18 h; Potency, µM (highest dose often 46.1 µM), for the others: top-dose activity change, negative = cytotoxicity, most hits filed as cytotoxic; 0.76% of 410,000 active; AID 588856; also: potency is read from the fitted curve at half-maximal effect
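HepG2 CAGA-GFP cells (1000/well, DMEM with 1% FBS) received compound, then TGF-beta at 500 pg/mL final, and were incubated 18 hours at 37 degrees C. Viability was read by CellTiter-Glo luminescence. Media-only wells were set as complete cell-killing and DMSO as no toxicity.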
TGFb inhibitor – blocks TGF-b signaling. HepG2 CAGA-GFP TGF-b/SMAD3 reporter, GFP fluorescence, 18 h; TGF-beta stimulated, 500 pg/mL final. Potency, µM (doses to about 46.1 µM), for inactives: top-dose activity, negative = inhibition, hits mostly inhibitors. 1.2% of 410,000 active. AID 588855; also: potency is read from the fitted curve at half-maximal effect; % is scaled to controls: 0 for no effect and ±100 for the full control effect; nearly all actives have a fitted effect of over 65% in size
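Read-out: total well GFP (ex488/em500-530) summed from mean per-cell fluorescence. Cells: HEPG2 CAGA-GFP, 1% FBS DMEM, 18 h at 37 degrees C with 500 pg/mL final TGF-beta. Unstimulated wells served as the full-inhibition control; stimulated DMSO wells = 0%.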
TDP1 cell noCPT – qHTS for Inhibitors of human tyrosyl-DNA phosphodiesterase 1 (TDP1): qHTS in cells in absence of CPT | DT40 Tdp1-/- hTDP1 cells, no CPT, ATP luminescence, 48 h | Potency, µM (top dose mostly 46.2 µM), for inactives: at the highest dose activity change, negative = growth inhibition, most hits filed as inhibitors | 15% of 420,000 active; also: potency is read from the fitted curve at half-maximal effect; % is scaled to controls: 0 for no effect and ±100 for the full control effect; nearly all actives have a fitted effect of over 55% in size
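Cells were dispensed at 400 per well, compounds added by pin tool, plates incubated ≥48 hr at 37 °C, then CellTiter-Glo added for 30 min at room temperature before luminescence reading. Line: DT40 Tdp1-/- complemented with hTDP1; camptothecin omitted.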
The depositor's hits bear a star; ? = inconclusive; · = no result given; [ ] = another dose, or the depositor's remark. Compounds with a hit are over-represented: about 18% of the library has one in this group of screens. Unless noted, calls follow the shape of the dose curve; as a rule, active = well fitted curve in the direction sought with a large enough effect; inconclusive = small, poorly fitted or top-dose-only effect, or another doubt; inactive = no such curve, though single readings can be large; an effect the other way counts as inactive or inconclusive.

SMILES	TDP1 inh	TDP1 cell CPT	IL-1B inflam inh	HepG2 tox	TGFb inhibitor	TDP1 cell noCPT
CC(C)[C@H]1COCCS(=O)(=O)N1Cc1ccc(Cl)cc1	·	?	-4	-4%	-1%	?
O=C(Cc1ccccc1)NCC(=O)OCC(=O)c1ccc([N+](=O)[O-])cc1	0%	?	-72*	12%	2%	?
COc1cc(NC(=O)c2ccc(-c3c(C)noc3C)c3ccoc23)cc(OC)c1OC	·	13µM*	-14	-7%	19%	8.2µM*
COc1ccccc1NC(=O)CSc1nnc(CC(=O)Nc2ccccc2)n1C	-5%	-30%	-50*	-1%	2%	-8%
Cc1ccc(C2/C(=C(\O)c3ccc4c(c3)OCCO4)C(=O)C(=O)N2Cc2cccnc2)cc1 (configuration not stated)	9%	-6%	11	-7%	2%	8%
O=C(CC1OC(=O)c2ccccc21)NNC(=O)c1ccc(F)cc1 (configuration not stated)	0%	20%	-25	-4%	23%	-9%
Cc1cc(S(=O)(=O)Nc2nc(CN3CCOCC3)nc3sc4c(c23)CCC4)cc(C)c1C	-12%	-10%	9	2%	-2%	-7%
COc1ccc(OC)c2c(=O)cc(C(=O)O)[nH]c12	·	5%	-6	6%	6%	1%
CC(C)S(=O)(=O)c1csc(C(=O)Nc2ccc(F)cc2)c1N	·	21µM*	-27	-65%	-27%	?
Cn1c(=O)c2c(nc(NCCc3ccccc3)n2Cc2ccc(F)cc2)n(C)c1=O	-2%	3.7µM*	-5	-35%	?	5.2µM*
Cc1nnc(NC(=O)CCC(=O)N2CCN(S(=O)(=O)c3cc([N+](=O)[O-])ccc3C)CC2)s1	2%	-7%	18	0%	6%	-10%
CC(=O)c1cn(CCOc2ccccc2C)c2ccccc12	·	8.2µM*	-16	-36%	-28%	5.8µM*
CC(C)CCNC(=O)CCn1nc(-c2ccc(Cl)cc2)ccc1=O	·	-12%	-22	-5%	-1%	-5%
CCc1ccc(-n2c(=O)c3c4c(sc3n(CC(=O)NCCCOC)c2=O)CCCC4)cc1	5%	?	·	-6%	0%	?
COc1ccc(/C=C/C(=O)Nc2ccccc2C(=O)NCC(c2ccc(OC)cc2)N(C)C)cc1 (configuration not stated)	17%	18µM*	-78*	-15%	-3%	23µM*
COc1ccc(NC(=O)CN(C)C(=O)c2cc(-c3ccncc3)nc3ccccc23)cc1	4%	-28%	-20	-17%	-5%	?
Cc1ccc(Nc2cc(C)nc3nc(C)nn23)cc1	7%	0%	-20	-12%	-9%	-4%
Cc1ccc(S(=O)(=O)N(C)c2cccc3cccnc23)cc1	4%	·	·	·	·	·
C=C1C(=O)O[C@H]2C[C@H]1[C@@H](OC(C)=O)C/C(C)=C/CC/C(C)=C\CC[C@]2(C)O	·	2.6µM*	-113*	-102%	3.2µM*	2.9µM*
COc1ccc(-c2oc3ccccc3c(=O)c2O)cc1OC	7%[56.1 µM]	-28%	·	·	·	-29%
COCCCNC(=O)c1ccc(-c2nc(CS(=O)(=O)c3ccc(C)cc3)c(C)o2)cc1	-6%	?	·	0%	19%	16µM*
Cc1ccc(C)c(NC(=O)CCc2ccc(S(=O)(=O)NC3CCCCC3)cc2)c1	5%	?	-11	0%	1%	?
CCC(C)NC(=O)c1nn(-c2ccc(C)cc2)c(=O)n(C)c1=O (configuration not stated)	2%	-6%	·	0%	-12%	-11%
CN(C)c1ccc(/C=N/N2CCN(c3ccccn3)CC2)cc1	7%	-1%	?	-9%	0%	-14%
CCCOc1ccc(OCCNC2CCCC2)cc1	-1%	-21%	-5	10%	6%	16µM*
SMILES	TDP1 inh	TDP1 cell CPT	IL-1B inflam inh	HepG2 tox	TGFb inhibitor	TDP1 cell noCPT
O=S(=O)(Nc1cccc(-c2ccc(N3CCCCC3)nn2)c1)c1ccc(F)cc1F	1%	?	·	-30%	?	26µM*
CCOCCN1CCN(C2c3ccccc3CSc3ccccc32)CC1 (configuration not stated)	·	?	-74*	-1%	-21%	?
CS(=O)(=O)N1CCc2cc(-c3csc(NC(=O)Cc4ccccc4)n3)ccc21	0%	?	?	-41%	?	?
CCc1ccc(CNc2ccc(N3CCN(C(C)=O)CC3)cc2)cc1	12%	-19%	-4	-17%	?	18µM*
COc1ccc(CNS(=O)(=O)CCNCc2ccccc2OC)cc1	·	-16%	6	-18%	-11%	-25%
CCOc1ccc(C)cc1S(=O)(=O)n1cnc2ccccc21	5%	5.2µM*	0	-6%	-20%	4.1µM*
Cc1ccccc1Oc1ccc2c(c1)[C@@H]1C[C@H](N(C)C(=O)c3cccnc3)[C@H]([C@H](C)O)C(=O)N1CC2	·	-25%	-14	-8%	3%	?
Cc1cccc(-n2c(SCc3cc(=O)n4ccsc4n3)nc3ccccc32)c1	-3%	13µM*	-2	-7%	-18%	16µM*
CCCn1c(SCC(=O)Nc2sc(C)c(C)c2C(=O)OC)nc2c1c(=O)n(C)c(=O)n2C	5%	·	·	·	·	·
Cc1ccc(NC(=O)CSc2ncnc3c2sc2ccccc23)cc1C	3%	-12%	·	-7%	3%	0%
COc1cccc(CNC(=O)Cc2ccc(-c3ccccc3)cc2)c1	14%	?	22	-8%	-25%	21µM*
